# Sampled rows, rich in hits. Any-hit rate of the full collection: about 3.1%.
# UBC13 inh = blocks human UBC13 polyubiquitin chain formation | 0.47% of 330,000 active | TR-FRET | AID 485273 | inhibition, % at 20 µM; in the data active = inhibition above about 45%, passing the limit was not always enough
# Target sequence (P61088 whole entry, looked up): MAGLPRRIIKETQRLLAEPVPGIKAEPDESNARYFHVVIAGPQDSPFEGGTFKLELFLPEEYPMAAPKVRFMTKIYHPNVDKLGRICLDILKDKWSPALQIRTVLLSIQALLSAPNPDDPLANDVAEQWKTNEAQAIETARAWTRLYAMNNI
# MEKK2wt PB1 HTS = raises or lowers MEK5 binding to wildtype human MEKK2 PB1 domain; binding response (% of control), % at 10 µM; Q9Y2U5; 1.1% of 290,000 active; bead flow cytometry, Alexa488-MEK5 binding to MEKK2 WT; actives lie on both sides; in the data active = binding response below about 67% or above about 130%
# MEKK2mut PB1 HTS = signal of MEK5 binding to mutant human MEKK2 PB1 domain | 0.35% of 290,000 active | bead flow cytometry, Alexa488-MEK5 binding to MEKK2 mutant | percent response, % at 10 µM | AID 1530; in the data active = percent response above about 24%, passing the limit was not always enough
# PREPL inh = human PREPL enzyme inhibition; Q4J6C6; recombinant PREPL, fluorescence polarization activity-based probe; inhibition, % at 5.96 µM; 0.68% of 320,000 active; AID 2751; in the data active = inhibition above about 43%;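 note: 0% = enzyme with DMSO and 100% = wells lacking enzyme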
# MEKK3 PB1 HTS = MEKK3-MEK5 PB1 interaction, increase or decrease. AID 1529. Q99759. binding response (% of control), % at 10 µM. bead-based flow cytometry, Alexa488-MEK5 binding to MEKK3; actives lie on both sides; 0 = blocked by unlabeled MEK5, 100 = vehicle. 1.4% of 290,000 active;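 active = binding response more than 3 SD above or below the average of its plate-row segment, actives on both sides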;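 note: Alexa488 bead fluorescence after subtracting the streptavidin-only scavenger bead signal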
# ATG4B inh = blocks human ATG4B protease cleavage of LC3 substrate | Q9Y4P1 | ATG4B cleavage of LC3-PLA2, NBD-HPC fluorescence, 1 h | inhibition, % at 8.33 µM | 0.51% of 340,000 active; in the data active = inhibition above about 40%
# ATG4B conf = ATG4B (human) inhibition, single-dose confirmed; 92% of 320 active; ATG4B protease fluorescent substrate cleavage assay; inhibition, % at 8.33 µM; AID 504757; shares compounds with ATG4B inh; in the data active = inhibition above about 39%
# PLA2 counter = counter-screen for ATG4B inhibitors: human phospholipase A2. inhibition, % at 8.33 µM. purified PLA2, NBD-C6-HPC fluorescence, 45 min. shares compounds with ATG4B inh. 66% of 1,600 active. AID 588402; in the data active = inhibition above about 50%
# Target sequence (P04054 whole entry, looked up): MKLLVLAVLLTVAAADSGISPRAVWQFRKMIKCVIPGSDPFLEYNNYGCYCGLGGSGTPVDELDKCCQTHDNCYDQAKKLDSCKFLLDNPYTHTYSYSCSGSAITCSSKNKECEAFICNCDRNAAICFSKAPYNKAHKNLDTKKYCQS
# * = called active by the depositor; nt = no result shown.
SMILES,UBC13 inh,MEKK2wt PB1 HTS,MEKK2mut PB1 HTS,PREPL inh,MEKK3 PB1 HTS,ATG4B inh,PLA2 counter,others
CCCCc1ccc(NC(=S)NCc2cccc(OC)c2)cc1,-0.7,107.0,4.0,-0.3,108.0,79.8*,79.0*,
Cc1c(Cl)cccc1NC(=S)NC1CCN(Cc2ccccc2)CC1,-2.8,126.0,23.0,-2.0,100.0,47.9*,58.5*,
Cc1c(Cl)cccc1NC(=S)NCc1ccc(Cl)cc1,5.5,110.0,2.0,-4.7,104.0,70.2*,81.3*,
CC(C)N(CCCNC(=O)Cn1c(=O)c2cccn2c2ccc(F)cc21)Cc1ccccc1,8.7,111.0,3.0,13.0,97.0,4.0,nt,
COc1ccc(C(=Cc2cc(OC)c(OC)cc2[N+](=O)[O-])C(=O)O)cc1,nt,nt,nt,nt,nt,-6.0,nt,
CCOc1ccc(OCC)c(NC(=O)CN2CCC(NC(=O)c3cccc(F)c3)CC2)c1,6.2,95.0,-3.0,16.2,97.0,78.7*,76.0*,
C[C@@H]1CC[C@@]23COC(=O)C2=CCC[C@@H]3[C@@]1(C)CC/C(=C/CO)CO,2.0,nt,nt,5.4,nt,-14.2,nt,
CC[C@H](C)/C=C/C1=CC2=C(Cl)C(=O)[C@@]3(C)OC(=O)C(C(=O)[C@H](C)[C@@H](C)O)=C3C2=CO1,-38.1,90.0,1.0,1.5,103.0,41.6*,54.0*,
N#CCC(=O)Nc1ccc(C(=O)NCCc2c[nH]c3ccccc23)cc1,5.7,118.0,16.0,-5.0,105.0,-18.7,nt,
Cc1cc(/C=N/NC(=O)C(O)(c2ccccc2)c2ccccc2)c(C)n1-c1cccc(C(=O)O)c1,0.3,98.0,5.0,17.2,101.0,52.4*,57.0*,
COc1ccccc1CNC(=O)c1ccccc1OCc1ccc(F)cc1,8.9,100.0,1.0,-13.9,110.0,44.4*,27.5,ATG4B conf=74.8*
COc1ccc(/C=N/Nc2nc(C(=O)O)cs2)cc1,-1.4,102.0,2.0,6.1,102.0,7.0,nt,
NC(=O)/C(=C/c1ccco1)NC(=O)/C=C/c1ccccc1,-2.7,81.0,-3.0,12.9,84.0,49.8*,68.3*,
Cc1c(Cl)cccc1NC(=S)NCc1ccccc1,-11.7,106.0,7.0,-6.6,106.0,54.4*,69.5*,
Cc1c(C(=O)Nc2ccc(F)cc2)cn2c(nc3ccccc32)c1C#N,9.8,87.0,2.0,10.6,95.0,-2.2,nt,
Cc1cc(Cl)c(S(=O)(=O)N2CCCCCC2)cc1OCC(=O)NC1CCCCC1,-2.3,95.0,-2.0,-9.9,102.0,26.1,nt,
COc1ccc(S(=O)(=O)N2CCC(C(=O)N3CCc4ccccc4C3)CC2)cc1C,-2.8,101.0,2.0,11.4,102.0,56.5*,50.0*,
CC(C)(C)c1nc(SCC(=O)c2ccccc2)c2ccccc2n1,12.9,101.0,0.0,0.2,103.0,50.5*,31.8,ATG4B conf=69.7*
S=C1NC2(CCCCC2)N=C1c1ccccc1,14.7,94.0,-4.0,-6.8,91.0,2.4,nt,
CC(=NNc1nc2ccccc2s1)c1ccncn1,nt,nt,nt,nt,nt,-2.8,nt,
O=c1cc(-c2ccccc2Cl)oc2c(NS(=O)(=O)c3ccccc3OC(F)(F)F)ccc(O)c12,-19.2,90.0,-4.0,-10.3,93.0,42.9*,77.7*,
COc1cc2nc(SCc3ccc(Cl)cc3Cl)n(Cc3cccs3)c(=N)c2cc1OC,2.8,90.0,-5.0,18.5,90.0,-4.0,nt,
CC(=O)C[C@H](O)CC(=O)[C@H]1OC(=O)[C@@H](C)CCCCc2ccccc21,13.7,nt,nt,11.8,nt,nt,nt,
CC(=O)c1ccc(C(=O)N2CCCC(Nc3ccc(C(C)C)cc3)C2)s1 (stereo not given),-2.2,99.0,5.0,20.0,102.0,49.1*,55.9*,
Cn1cccc1-c1nc2ccccc2n1Cc1ccccc1,-6.6,109.0,2.0,10.0,103.0,43.1*,56.3*,
SMILES,UBC13 inh,MEKK2wt PB1 HTS,MEKK2mut PB1 HTS,PREPL inh,MEKK3 PB1 HTS,ATG4B inh,PLA2 counter,others
COC(=O)C1=C(C)Nc2nc(SCc3ccccc3)[nH]c(=O)c2C1c1cccs1 (stereo not given),-16.2,94.0,-4.0,1.9,112.0,52.9*,49.2,
COC(=O)CSc1nc(SCc2ccccc2Cl)nc2c1CCCC2,-0.9,95.0,-3.0,1.9,92.0,-0.9,nt,
O=C(NCCc1ccc(Cl)cc1Cl)c1ccc2nc[nH]c2c1,2.8,106.0,-1.0,-7.0,102.0,42.5*,51.0*,
Cn1c(CCC(=O)O)nc2cc(S(=O)(=O)N3CCCCC3)ccc21,3.2,nt,nt,6.7,nt,-6.1,nt,
COc1ccc(C(=O)c2cnc3ccccc3c2-c2ccccc2)cc1,2.5,95.0,-3.0,-8.4,102.0,71.7*,83.5*,
Cc1ccc(S(=O)(=O)N2CCOCC2)cc1NC(=O)CNc1ccccc1N1CCCC1=O,0.2,nt,nt,nt,nt,2.3,nt,
O=C(NC(=S)NC(CO)Cc1ccccc1)c1ccc(F)cc1 (stereo not given),8.5,107.0,6.0,-18.4,105.0,-10.7,nt,
COC(=O)C(C)SC1=N/C(=C/c2ccc(-n3cncn3)cc2)C(=O)N1 (stereo not given),12.0,110.0,5.0,-1.5,116.0,0.6,nt,
COCC(C)OC(=O)/C(C#N)=C\c1coc2ccc(C)cc2c1=O (stereo not given),nt,103.0,2.0,-2.5,106.0,61.8*,49.0,
O=C(COC(=O)c1ncc(Cl)c(Cl)c1Cl)c1ccc(Cl)s1,5.3,105.0,-1.0,0.8,104.0,40.0,22.2,
CC1(C)C2CCC1(C)C1(C2)NC(=O)c2ccccc2O1 (stereo not given),-0.3,85.0,-4.0,-23.8,83.0,45.0*,33.7,ATG4B conf=70.0*
Cc1ccc(NS(=O)(=O)c2cccc(C(=O)NCC(c3ccco3)N3CCCCC3)c2)cc1 (stereo not given),0.4,112.0,6.0,-12.9,103.0,3.0,nt,
Cc1nn(-c2ccccc2)c(Cl)c1/C=N/NC(=O)c1ccncc1,2.0,90.0,-13.0,15.6,89.0,5.5,nt,
O=C(NCc1cccc(F)c1)c1ccc(N2C(=O)Cn3c(cc4sccc43)C2=O)cc1,4.4,101.0,-1.0,-7.1,102.0,41.2*,33.7,
Cc1cccnc1NC(=O)c1ccc(COc2ccccc2)o1,7.5,99.0,-4.0,7.4,98.0,-5.7,nt,
N#CCOC(=O)c1c2c(nc3ccccc13)CCC2,8.4,93.0,-3.0,0.5,90.0,-9.8,nt,
